In PubChem BioAssay AID2284066 (EPA ToxCast):
Activity calls are given as the source filed them. How the source made its calls: active means hit-call score of the fitted dose curve at least 0.9, where 1 is the maximum; inactive means score below 0.9.

Molecular target: Tyrosine-protein kinase Fyn (Homo sapiens) (UniProt P06241)
Experiment: ERF_FR_ENZ_hFYN: Eurofins (ERF) Enzymatic Radiometric [Km ATP] KinaseProfiler LeadHunter Assay for human Fyn Tyrosine Kinase
Experimental: ERF_FR_ENZ_hFYN is a biochemical, single-readout assay that uses extracted gene-proteins in a cell-free assay. Measurements were taken 1 hour after chemical dosing in a 96-well plate. See Fyn Human TK Kinase Enzymatic HTRF Assay [Km ATP], Cerep.ERF_FR_ENZ_hFYN is an assay component calculated from the ERF_FR_ENZ_hFYN assay. It is designed to measure enzyme activity using a type of enzyme reporter as detected by fluorescence intensity with HTRF technology.Data from the assay component ERF_FR_ENZ_hFYN was analyzed at the assay endpoint, ERF_FR_ENZ_hFYN, in the positive analysis fitting direction relative to DMSO as the negative control and baseline of activity. Using a type of enzyme reporter, loss-of-signal activity can be used to understand changes in enzymatic activity as they relate to gene FYN. To generalize the intended target to other relatable targets, this assay endpoint is annotated to the kinase intended target family, where the subfamily is non-receptor tyrosine […].
Fyn (h) is incubated with 50 mM Tris pH 7.5, 0.1 mM EGTA, 0.1 mM Na3VO4, 250 uM […] (Cdc2 peptide), 10 mM MgAcetate and [gamma-33P]-ATP (specific activity and concentration as required). The reaction is initiated by the addition of the Mg/ATP mix. After incubation for 40 minutes at room temperature, the reaction is stopped by the addition of phosphoric acid to a concentration of 0.5%. […]

Tyrosine-protein kinase Fyn (Homo sapiens), sequence (P06241 whole entry, looked up): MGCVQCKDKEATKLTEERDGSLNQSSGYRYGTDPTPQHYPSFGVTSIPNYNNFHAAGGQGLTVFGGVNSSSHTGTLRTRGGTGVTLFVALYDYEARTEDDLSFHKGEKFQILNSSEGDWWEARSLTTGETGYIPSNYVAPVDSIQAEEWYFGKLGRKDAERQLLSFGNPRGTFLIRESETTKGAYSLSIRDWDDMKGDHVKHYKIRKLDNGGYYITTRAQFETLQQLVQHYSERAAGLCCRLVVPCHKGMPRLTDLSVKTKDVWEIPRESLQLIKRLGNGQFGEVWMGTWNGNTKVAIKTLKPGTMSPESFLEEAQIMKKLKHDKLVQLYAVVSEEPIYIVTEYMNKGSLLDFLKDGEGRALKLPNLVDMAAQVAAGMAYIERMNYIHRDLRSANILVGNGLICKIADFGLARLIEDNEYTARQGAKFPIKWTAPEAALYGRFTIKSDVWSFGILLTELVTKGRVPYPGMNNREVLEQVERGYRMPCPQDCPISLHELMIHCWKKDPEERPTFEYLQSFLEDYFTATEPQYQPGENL

| Compound | AC50 |
| --- | --- |
| O=C(/C=C/c1ccc(O)cc1)CC(=O)/C=C/c1ccc(O)cc1 | 992 nM (active) |
